# Experimental data from ChEMBL document CHEMBL3988442, “University of Dundee, Small-Polar-MMV Screening Library” (2021).
# Among all 69,000 compounds or so, about 1,000 (1.4%) showed an effect of 50% or more. The list comes from a sample in which strong results are over-represented; it also holds similar structures and randomly drawn compounds.
# System: Leishmania donovani
# Test: Leishmania intramacrophage assay
# Type: functional, organism-based
# Parameters: scale not given: in the data most compounds retested in dose-response had high values
compound,measurement,setting,value
Cn1cnnc1C1CCCN(C(=O)NCCOc2ccccc2)C1 (configuration not stated),Percent Effect,"30 µM, 30.03 µM",2.584%
CCc1nc(C2CCCN2C(=O)CCc2cscn2)no1 (configuration not stated),Percent Effect,30 µM,-30.43%
Cc1cccc(CN(Cc2ccccn2)Cc2ncc(C(C)(C)C)o2)c1,Percent Effect,"30.3 µM, […]",68.09%
Cc1cccc(CN(Cc2ccccn2)S(=O)(=O)N(C)C)c1,Percent Effect,"30.3 µM, […]",9.457%
CCN(Cc1cccc(Cl)c1)Cc1ncc(C(C)(C)C)o1,Percent Effect,"30.3 µM, […]",12.9%
Cc1ccc(F)c(C(=O)N2C[C@@H](C(=O)O)[C@H](c3ccncc3)C2)c1Cl,Percent Effect,"30.3 µM, […]",16.35%
O=S1(=O)CCC(c2nc(-c3cccc(Br)c3)no2)C1 (configuration not stated),Percent Effect,"30.3 µM, […]",2.793%
COCCN(Cc1cnn(C)c1)CC1CCOC1 (configuration not stated),Percent Effect,"30.3 µM, […]",-5.95%
COCCN(Cc1cnn(C)c1)Cc1ccc(C)o1,Percent Effect,"30.3 µM, […]",22%
COCCN(Cc1cnn(C)c1)CC1CCN(C(C)C)CC1,Percent Effect,"30.3 µM, […]",53.86%
c1ccc2c(N3CCCC3Cn3cccn3)ncnc2c1 (configuration not stated),Percent Effect,"30 µM, 30.03 µM",38.82%
Cc1nccn1CC1CCCN1S(=O)(=O)Cc1ccccc1F (configuration not stated),Percent Effect,"30 µM, 30.03 µM",17.08%
COCc1noc(-c2cc(Cl)c3c(c2)OCO3)n1,Percent Effect,"30.3 µM, […]",-15.75%
O=C(CCn1c(=O)oc2ccccc21)NCC(O)c1ccc(F)c(F)c1 (configuration not stated),Percent Effect,"30.3 µM, […]",41.71%
O=C(CCn1c(=O)oc2ccccc21)NCC(O)c1ccc(Cl)cc1 (configuration not stated),Percent Effect,"30.3 µM, […]",46.94%
O=C(CCn1c(=O)oc2ccccc21)NCC(O)c1ccccc1 (configuration not stated),Percent Effect,"30.3 µM, […]",50.97%
OC1=C2C(=Nc3n[nH]c(O)c3C2c2ccccc2Cl)CCC1 (configuration not stated),Percent Effect,"30.3 µM, […]",11.34%
CN(C)c1cncc(C2CCN(CCO)CC2)n1,Percent Effect,"30 µM, 30.03 µM",34.76%
CN(Cc1cccnc1)CC1CN(C(N)=O)Cc2nccn2C1 (configuration not stated),Percent Effect,"30.3 µM, […]",59.79%
CCC(=O)N1Cc2nccn2CC(CN(C)Cc2cccnc2)C1.O=C(O)C(F)(F)F.O=C(O)C(F)(F)F (configuration not stated),Percent Effect,"30 µM, 30.03 µM",14.09%
COCC(=O)N1Cc2nccn2CC(CN(C)Cc2cccnc2)C1 (configuration not stated),Percent Effect,"30.3 µM, […]",24.51%
NC(=O)CCn1cc(CNCCCc2ccccc2O)c2ccccc21,Percent Effect,"30.3 µM, […]",30.89%
Cc1ccsc1CNCC1CCCN1c1cccnn1 (configuration not stated),Percent Effect,30 µM,29.66%
CC(C)N1CCC2(CCCN(Cc3ccc(F)cc3)C2=O)C1 (configuration not stated),Percent Effect,"30.3 µM, […]",12.06%
CCCc1cc(N2CCC(N[C@H]3CC[C@H](O)CC3)CC2)nc(C)n1,Percent Effect,"30.3 µM, […]",8.442%
Cc1nn(C)c2cn(CC(=O)N3CCN(c4ccccc4)CC3)nc12,Percent Effect,"30.3 µM, […]",30.49%
CN1CCN(c2ccc(Cl)cc2NC(=O)c2ccco2)CC1,Percent Effect,"30.3 µM, […]",18.57%
CN1CCN(c2ccc(Br)cc2NC(=O)c2ccco2)CC1,Percent Effect,"30.3 µM, […]",53.58%
CN1CCN(c2ccccc2NC(=O)c2ccco2)CC1,Percent Effect,"30.3 µM, […]",13.32%
Cc1ccc(C(=O)O)cc1-c1cccc2c1CCNC2,Percent Effect,"30.3 µM, […]",17.04%
O=C(c1ccnnc1)N1C[C@H](OCC2CC2)[C@H]2COC[C@H]21,Percent Effect,"30.3 µM, […]",15.2%
CCOc1ccc(Cl)c(C(=O)NC(C(N)=O)c2ccccc2)n1 (configuration not stated),Percent Effect,"30.3 µM, […]",28.97%
Cc1cccc(CN2C(=O)CC[C@@H]3[C@H]2CCN3Cc2ccc(C)s2)n1.O=C(O)C(F)(F)F.O=C(O)C(F)(F)F,Percent Effect,"30 µM, 30.03 µM",7.01%
NC1CCCc2c1cnn2-c1cc(F)cc(F)c1 (configuration not stated),Percent Effect,"30.3 µM, […]",-4.914%
Cc1cc(C)cc(-n2ncc3c2CCCC3N)c1 (configuration not stated),Percent Effect,"30.3 µM, […]",79.9%
Cc1ccc(-n2ncc3c2CCCC3N)cc1C (configuration not stated),Percent Effect,"30.3 µM, […]",72.93%
Cc1ccc(-n2ncc(C(=O)N(C)C3CCN(C)CC3)c2N)cc1C,Percent Effect,"30.3 µM, […]",14.5%
CC(C)(C)c1ccc(-n2ncc3c2CCCC3N)cc1 (configuration not stated),Percent Effect,"30.3 µM, […]",27.02%
CN(C)S(=O)(=O)NC1CCCc2c1cnn2-c1ccc(C(C)(C)C)cc1 (configuration not stated),Percent Effect,"30.3 µM, […]",27.24%
O=C(O)C(F)(F)F.c1cnc(NCc2nnn3c2CN(Cc2ccsc2)CCC3)nc1,Percent Effect,"30.3 µM, […]",-35.49%
Cc1ccc(OCCNc2cccc(C(=O)N3CCOCC3)c2)cc1,Percent Effect,"30.3 µM, […]",19.35%
CC(=O)NCc1cccc(-n2ccnc2-c2cccc(C(=O)O)c2)c1,Percent Effect,"30.3 µM, […]",-4.637%
CC(C)C(NC(=O)c1ccccc1F)C(=O)Nc1cnn(C)c1 (configuration not stated),Percent Effect,"30.3 µM, […]",14.78%
Cc1ccc(-c2cc(C(=O)NCCN3CCCS3(=O)=O)[nH]n2)cc1,Percent Effect,30 µM,-10.89%
CC(C)c1nc(C2CCCN(C(=O)CCCn3ccnc3)C2)no1 (configuration not stated),Percent Effect,30 µM,30.47%
NC(=O)C1CCCN1C1CCN(C(=O)c2ccc3c(c2)OCO3)CC1 (configuration not stated),Percent Effect,"30.3 µM, […]",5.65%
COc1ccc(NCc2nc(=O)n(CCC(C)C)[nH]2)cc1,Percent Effect,"30 µM, 30.03 µM",11.21%
O=C(Cc1cccc(F)c1)NCCNCc1ccc2c(c1)CCO2,Percent Effect,"30 µM, 30.03 µM",29.87%
O=c1[nH]c2nc(NCC3CCCO3)ncc2c(=O)n1-c1ccc(F)cc1 (configuration not stated),Percent Effect,"30.3 µM, […]",51.53%
O=c1[nH]c2nc(NC3CC3)ncc2c(=O)n1-c1ccc(F)cc1,Percent Effect,"30.3 µM, […]",24.05%
O=c1[nH]c2nc(NCC3CCCO3)ncc2c(=O)n1-c1cccc(F)c1 (configuration not stated),Percent Effect,"30.3 µM, […]",20.13%
O=C(c1cc(C2CCCCN2CCO)n[nH]1)N1CCOCC1.O=CO (configuration not stated),Percent Effect,"30.3 µM, […]",-5.533%
CN[C@@H](C)C(=O)N(Cc1cccc(C)c1)Cc1ccccc1OC,Percent Effect,"30.3 µM, […]",82.29%
COc1ccccc1CN(Cc1cccc(C)c1)C(=O)[C@@H](N)CC(=O)O,Percent Effect,"30.3 µM, […]",13.42%
COCC(=O)N(Cc1cccc(C)c1)Cc1ccccc1OC,Percent Effect,"30.3 µM, […]",40.9%
CC1CN(C(=O)C2(c3cccc(F)c3)CCOCC2)CCO1 (configuration not stated),Percent Effect,"30.3 µM, […]",18.33%
O=C(NCCCN1CCc2ccccc2C1)c1ccccc1Br,Percent Effect,30 µM,36.73%
Cc1ccccc1C(=O)NCCCN1CCc2ccccc2C1,Percent Effect,30 µM,9.574%
O=C(NCCCN1CCc2ccccc2C1)c1ccccc1Cl,Percent Effect,30 µM,53%
N#Cc1ccc(OCC(O)CN2CCC(Cn3cccn3)CC2)cc1 (configuration not stated),Percent Effect,30 µM,5.34%
O=C(O)C(F)(F)F.O=C(O)[C@]12CCCN(CC3CCOC3)C[C@H]1CN(c1ncccn1)C2 (some centres not stated),Percent Effect,"30.3 µM, […]",22.4%
O=C(O)C(F)(F)F.O=C(O)[C@]12CCCN(C3CCOC3)C[C@H]1CN(c1nncs1)C2 (some centres not stated),Percent Effect,"30.3 µM, […]",23.22%
Cc1cnc(N2C[C@@H]3CN(C4CCOC4)CCC[C@]3(C(=O)O)C2)nc1.O=C(O)C(F)(F)F (some centres not stated),Percent Effect,"30.3 µM, […]",51.36%
CC(C)(C)OC(=O)N1CCCC[C@H]1C(=O)NCc1nccs1,Percent Effect,"30 µM, 30.03 µM",12.63%
CCc1c(C)sc(NC(=O)CN2CCN(CC)CC2)c1C(=O)OC,Percent Effect,"30 µM, 30.03 µM",52.48%
CCOC(=O)c1c(NC(=O)CN2CCN(C(C)=O)CC2)sc(C)c1C,Percent Effect,"30.3 µM, […]",29.91%
CCc1c(C)sc(NC(=O)CN2CCOCC2)c1C(=O)OC,Percent Effect,"30.3 µM, […]",-39.48%
